Data: PubChem BioAssay AID1159580 (chemical genetic matrix, 2015)
Several values for one entry are separate records, joined by “and”; a condition that tells them apart may be missing. Equal values may be shown once. Hit rate of the full screen: of about 5,500 compounds, about 2,000 (36%) were called active. Inconclusive results (about 18%) are left out. Cut-off read from the data, not from the text of the source: active = normalized growth mostly below about 0.91 (no sharp cut-off); inconclusive = no clear call, values can overlap the other calls; inactive = mostly above about 0.92. This is one part of the list.

Experiment: chemical genetic growth profiling, strain panel (AID 1159580);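 note: tested at 20 µM; growth read once vehicle control cultures reached saturation at 30 °C; 1 = growth at the plate median or of vehicle wells; lower values mean less growth of the strain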
Conditions: growth OD

Measured: normalized growth

CNCCCC12CCC(c3ccccc31)c1ccccc12
inactive: S. cerevisiae deletion strains, locus YJR075W, strain HOC1, stronger effect = lower value 0.991 and 0.989 | S. cerevisiae deletion strains, locus YKL009W, strain mrt4, stronger effect = lower value 0.978 | S. cerevisiae deletion strains, locus YKL068W, stronger effect = lower value 0.983 | S. cerevisiae deletion strains, locus YKL085W, strain MDH1 (second series), stronger effect = lower value 0.982 | S. cerevisiae deletion strains, locus YKL085W, strain MDH1, stronger effect = lower value 0.982 | S. cerevisiae deletion strains, locus YKL160W, strain elf1, stronger effect = lower value 0.968 | S. cerevisiae deletion strains, locus YKR001C, strain vps1, stronger effect = lower value 1.02 | S. cerevisiae deletion strains, locus YKR026C, strain gcn3, stronger effect = lower value 0.979 | S. cerevisiae deletion strains, locus YKR091W, strain srl3, stronger effect = lower value 0.973 | S. cerevisiae deletion strains, locus YLL001W, strain dnm1, stronger effect = lower value 1.01 | S. cerevisiae deletion strains, locus YLL026W, stronger effect = lower value 0.97 | S. cerevisiae deletion strains, locus YLL041C, strain sdh2, stronger effect = lower value 0.98 | S. cerevisiae deletion strains, locus YLR027C, strain aat2, stronger effect = lower value 0.964 | S. cerevisiae deletion strains, locus YLR039C, strain RIC1, stronger effect = lower value 1.29 | S. cerevisiae deletion strains, locus YLR058C, strain SHM2, stronger effect = lower value 0.984 | S. cerevisiae deletion strains, locus YLR102C, strain apc9, stronger effect = lower value 0.992 | S. cerevisiae deletion strains, locus YLR113W, strain HOG1, stronger effect = lower value 1.01 | S. cerevisiae deletion strains, locus YLR221C, strain rsa3, stronger effect = lower value 0.998 | S. cerevisiae deletion strains, locus YLR258W, strain gsy2, stronger effect = lower value 0.974 | S. cerevisiae deletion strains, locus YLR262C, strain YPT6 (second series), stronger effect = lower value 0.937 | S. cerevisiae deletion strains, locus YLR262C, strain YPT6, stronger effect = lower value 1.32 | S. cerevisiae deletion strains, locus YLR268W, strain sec22, stronger effect = lower value 0.975 | S. cerevisiae deletion strains, locus YLR320W, strain mms22, stronger effect = lower value 0.992 | S. cerevisiae deletion strains, locus YLR330W, strain CHS5, stronger effect = lower value 0.993 | S. cerevisiae deletion strains, locus YLR342W, strain FKS1 (second series), stronger effect = lower value 0.944 | S. cerevisiae deletion strains, locus YLR342W, strain FKS1, stronger effect = lower value 0.954 | S. cerevisiae deletion strains, locus YLR357W, strain rsc2, stronger effect = lower value 0.968 | S. cerevisiae deletion strains, locus YLR370C, strain arc18, stronger effect = lower value 0.98 | S. cerevisiae deletion strains, locus YLR371W, strain rom2, stronger effect = lower value 0.963 | S. cerevisiae deletion strains, locus YLR384C, strain iki3, stronger effect = lower value 0.989 | S. cerevisiae deletion strains, locus YLR418C, strain cdc73, stronger effect = lower value 0.857 | S. cerevisiae deletion strains, locus YML016C, strain PPZ1, stronger effect = lower value 0.986 | S. cerevisiae deletion strains, locus YML032C, strain rad52, stronger effect = lower value 0.963 | S. cerevisiae deletion strains, locus YML120C, strain ndi1, stronger effect = lower value 0.976 | S. cerevisiae deletion strains, locus YML124C, strain tub3, stronger effect = lower value 0.995 | S. cerevisiae deletion strains, locus YMR058W, strain fet3, stronger effect = lower value 0.952 | S. cerevisiae deletion strains, locus YMR078C, strain ctf18, stronger effect = lower value 0.984 | S. cerevisiae deletion strains, locus YMR125W, strain sto1, stronger effect = lower value 0.939 | S. cerevisiae deletion strains, locus YMR129W, stronger effect = lower value 0.979 | S. cerevisiae deletion strains, locus YMR205C, strain PFK2, stronger effect = lower value 0.999 | S. cerevisiae deletion strains, locus YMR223W, strain ubp8, stronger effect = lower value 0.951 | S. cerevisiae deletion strains, locus YMR231W, strain pep5, stronger effect = lower value 0.985 | S. cerevisiae deletion strains, locus YMR263W, strain SAP30, stronger effect = lower value 0.992 and 1 | S. cerevisiae deletion strains, locus YMR307W, strain GAS1, stronger effect = lower value 0.979 | S. cerevisiae deletion strains, locus YNL067W, strain RPL9B, stronger effect = lower value 1 | S. cerevisiae deletion strains, locus YNL071W, strain lat1, stronger effect = lower value 0.986 | S. cerevisiae deletion strains, locus YNL128W, strain TEP1, stronger effect = lower value 1.03 | S. cerevisiae deletion strains, locus YNL153C, strain GIM3, stronger effect = lower value 1 | S. cerevisiae deletion strains, locus YNL175C, strain NOP13, stronger effect = lower value 1.02 | S. cerevisiae deletion strains, locus YNL183C, strain NPR1, stronger effect = lower value 0.949 | S. cerevisiae deletion strains, locus YNL197C, strain WHI3, stronger effect = lower value 1.03 | S. cerevisiae deletion strains, locus YNL209W, strain ssb2, stronger effect = lower value 0.967 | S. cerevisiae deletion strains, locus YNL224C, strain SQS1, stronger effect = lower value 1.01 | S. cerevisiae deletion strains, locus YNL233W, strain BNI4, stronger effect = lower value 0.954 | S. cerevisiae deletion strains, locus YNL248C, strain rpa49, stronger effect = lower value 0.932 | S. cerevisiae deletion strains, locus YNL250W, strain rad50, stronger effect = lower value 0.982 | S. cerevisiae deletion strains, locus YNL271C, strain bni1, stronger effect = lower value 0.993 | S. cerevisiae deletion strains, locus YNL298W, strain CLA4, stronger effect = lower value 0.967 | S. cerevisiae deletion strains, locus YNL307C, strain MCK1, stronger effect = lower value 0.978 | S. cerevisiae deletion strains, locus YNL322C, strain KRE1 (second series), stronger effect = lower value 0.976 | S. cerevisiae deletion strains, locus YNR049C, strain mso1, stronger effect = lower value 0.971 | S. cerevisiae deletion strains, locus YNR052C, strain pop2, stronger effect = lower value 0.962 | S. cerevisiae deletion strains, locus YOL012C, strain htz1 0.584 | S. cerevisiae deletion strains, locus YOL147C, strain pex11, stronger effect = lower value 0.987 | S. cerevisiae deletion strains, locus YOR001W, strain rrp6, stronger effect = lower value 0.992 | S. cerevisiae deletion strains, locus YOR061W, strain CKA2, stronger effect = lower value 0.991 | S. cerevisiae deletion strains, locus YOR069W, strain VPS5, stronger effect = lower value 0.993 | S. cerevisiae deletion strains, locus YOR070C, strain gyp1, stronger effect = lower value 0.983 | S. cerevisiae deletion strains, locus YOR080W, strain dia2, stronger effect = lower value 0.951 | S. cerevisiae deletion strains, locus YOR083W, strain WHI5 (second series), stronger effect = lower value 0.999 | S. cerevisiae deletion strains, locus YOR083W, strain WHI5, stronger effect = lower value 0.913 | S. cerevisiae deletion strains, locus YOR106W, strain vam3, stronger effect = lower value 0.95 | S. cerevisiae deletion strains, locus YOR136W, strain idh2, stronger effect = lower value 0.99 | S. cerevisiae deletion strains, locus YOR144C, strain elg1, stronger effect = lower value 0.997 | S. cerevisiae deletion strains, locus YOR184W, strain ser1, stronger effect = lower value 1.02 | S. cerevisiae deletion strains, locus YOR231W, strain MKK1, stronger effect = lower value 1.02 | S. cerevisiae deletion strains, locus YOR265W, strain rbl2, stronger effect = lower value 0.983 | S. cerevisiae deletion strains, locus YOR270C, strain vph1, stronger effect = lower value 0.927 | S. cerevisiae deletion strains, locus YOR290C, strain snf2, stronger effect = lower value 0.94 | S. cerevisiae deletion strains, locus YOR316C, strain cot1, stronger effect = lower value 0.991 | S. cerevisiae deletion strains, locus YPL051W, strain arl3, stronger effect = lower value 0.938 | S. cerevisiae deletion strains, locus YPL055C, strain LGE1, stronger effect = lower value 0.982 | S. cerevisiae deletion strains, locus YPL078C, strain atp4, stronger effect = lower value 0.967 | S. cerevisiae deletion strains, locus YPL106C, strain sse1, stronger effect = lower value 0.975 | S. cerevisiae deletion strains, locus YPL240C, strain hsp82, stronger effect = lower value 0.984 | S. cerevisiae deletion strains, locus YPL241C, strain CIN2, stronger effect = lower value 0.991 and 0.996 | S. cerevisiae deletion strains, locus YPL256C, strain CLN2, stronger effect = lower value 0.995 | S. cerevisiae deletion strains, locus YPR119W, strain clb2, stronger effect = lower value 0.992 | S. cerevisiae deletion strains, locus YPR141C, strain kar3, stronger effect = lower value 0.979 | S. cerevisiae deletion strains, locus YPR163C, strain tif3, stronger effect = lower value 0.994 | S. cerevisiae deletion strains, locus YPR167C, strain met16, stronger effect = lower value 0.996 | S. cerevisiae deletion strains, strain wtn01, stronger effect = lower value 0.964 | S. cerevisiae strains, strain wild type, stronger effect = lower value 0.993
